What all share (conditions): concentration: 1 μM,replicates: in singlicate; n = 1
The test system of assay [1] is BMX.
The test system of assay [2] is BRAF.
The subject of assay [3] is T1, BRK.
T1 construct: gene PTK6

In assay [4] the test system is BRSK1.
The test system of assay [5] is BRSK2.
The subject of assay [6] is BTK.
Assay [7] concerns BUB1.
The test system of assay [8] is CAMK1B.
Assay [9] deals with CAMK1D.
The subject of assay [10] is CAMK1G.
The test system of assay [11] is CAMK1.
The test system of assay [12] is CAMK2A.
Assay [13] concerns CAMK2B.
For assay [14], the system named is CAMK2D.
Assay [15] relates to CAMK2G.
Assay [16] has as its system CAMK4.
Assay [17] relates to CAMKK1.
Assay [18] has as its system CAMKK2.
Assay [19] deals with CASK.
Assay [20] deals with T2, CDC2L1.
T2 construct: gene CDK11B
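Also: KINOMEscan kinase panel screen.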

With `CN1CCN(CCNc2nc3cc(Oc4ccc(NC(=O)Nc5cc(C(F)(F)F)ccc5F)cc4)ccc3[nH]2)CC1.Cl.Cl` [GW768504], the “%Inh” value in assay [1] is recorded as 0%; in [2], 0%; in assay [3], 0%; in assay [4] it was 0%; in [5], 6%; in assay [6] it was 0%. For the same compound, the “%Inh” value is 0% in assay [7]; 0% in assay [8]; 0% in assay [9]; 4% in assay [10]; 15% in [11]; 0% in [12]. The “%Inh” value in assay [13] was determined as 0%; in assay [14], 0%; in assay [15], 0%; in [16], 20%; in assay [17] it was 0%; in assay [18] it was 0%. Besides, the “%Inh” value in assay [19] turned out to be 16%; in [20] it was 0%.

Regarding `OCCn1cc(-c2cnc3nnn(Cc4ccc5ncccc5c4)c3n2)cn1`, the “%Inh” value in assay [1] is listed as 0%; in assay [2] it was 1%; in assay [3] it was 0%; in assay [4], 22%; in [5], 0%; in assay [6] it was 0%. The “%Inh” value is reported as 0% in [7]; 0% in assay [8]; 4% in assay [9]; 0% in assay [10]; 0% in [11]; 0% in [12]. Also, the “%Inh” value in assay [13], in [14], in assay [15], in [16], in assay [17] and in [18] was 0% in each case. Moreover, the entries for the “%Inh” value in [19] and in assay [20] were 0% and 11%, respectively.

`O=C(Nc1cccc(C(F)(F)F)c1)c1cccc(Oc2ccc3nccn3n2)c1`: the “%Inh” value in assay [1] amounted to 8%; in assay [2] it was 76%; in assay [3], 4%; in assay [4] it was 31%; in assay [5], 100%; in assay [6] it was 0%. Moreover, the “%Inh” value stood at 12% in assay [7]; 0% in assay [8]; 3% in assay [9]; 0% in assay [10]; 1% in [11]; 0% in assay [12]. Besides, the “%Inh” value worked out at 0% in assay [13]; 0% in [14]; 0% in assay [15]; 0% in assay [16]; 8% in assay [17]; 0% in [18]. The “%Inh” value worked out at 17% in assay [19] and 1% in assay [20].

Take `Cn1ccc2ncnc(Oc3ccc(NC(=O)Nc4ccnc(C(F)(F)F)c4)c(Cl)c3)c21`: the “%Inh” value in assay [1] was 17%; in assay [2], 45%; in assay [3] it was 0%; in [4] it was 0%; in [5], 0%; in assay [6], 0%. The “%Inh” value was 5% in [7]; 0% in assay [8]; 0% in assay [9]; 31% in [10]; 0% in assay [11]; 0% in [12]. Also, the “%Inh” value in assay [13] is reported as 0%; in assay [14], 13%; in [15] it was 25%; in [16], 0%; in assay [17], 13%; in assay [18] it was 7%. In addition, the “%Inh” value in assay [19] and in [20] was 0% throughout.

Regarding `NC(=O)c1ccc(-c2cc3ncnc(SCC(=O)O)c3s2)cc1`, the “%Inh” value in assay [1] came out at 15%; in [2], 0%; in [3] it was 0%; in assay [4], 0%; in assay [5], 0%; in assay [6] it was 8%. Also, the “%Inh” value in assay [7] was found to be 18%; in assay [8], 0%; in assay [9], 5%; in assay [10], 0%; in assay [11], 0%; in [12], 0%. Besides, the “%Inh” value in assay [13] is 0%; in [14], 0%; in assay [15], 0%; in [16], 0%; in assay [17], 75%; in assay [18], 81%. The “%Inh” value in assay [19] and in assay [20] was 0% in each case.

Regarding `Cc1cccc2c(-c3ccncc3)c(-c3ccc(F)cc3)nn12.Cl` [GW461487], the “%Inh” value was 15% in assay [1]; 14% in assay [2]; 0% in assay [3]; 0% in assay [4]; 0% in assay [5]; 0% in assay [6]. Moreover, the “%Inh” value is given as 52% in [7]; 0% in assay [8]; 4% in assay [9]; 20% in assay [10]; 0% in assay [11]; 0% in [12]. Also, the “%Inh” value in assay [13] is listed as 0%; in [14], 29%; in assay [15], 32%; in assay [16], 0%; in assay [17] it was 0%; in [18] it was 11%. Also, the “%Inh” value in [19] is 3%; in [20], 0%.

`O=C1NCCc2[nH]c(-c3ccncc3)cc21`: the “%Inh” value in assay [1] worked out at 35%; in [2] it was 0%; in assay [3], 0%; in assay [4] it was 0%; in [5] it was 6%; in [6] it was 0%. Besides, the “%Inh” value in [7] is 20%; in assay [8] it was 1%; in assay [9], 11%; in [10], 0%; in assay [11], 13%; in assay [12] it was 9%. In addition, the “%Inh” value came to 10% in assay [13]; 0% in assay [14]; 0% in [15]; 0% in assay [16]; 0% in [17]; 0% in assay [18]. The “%Inh” value in assay [19] and in assay [20] was 0% in each case.

In the case of `COc1cc2c(Nc3ccc(NC(=O)c4ccccc4)cc3)ncnc2cc1OCCCN1CCOCC1` [GSK301329], the “%Inh” value in assay [1] came out at 7%; in assay [2], 0%; in [3], 77%; in [4], 20%; in [5], 0%; in assay [6] it was 0%. The “%Inh” value in assay [7] was determined as 10%; in assay [8], 9%; in [9], 35%; in assay [10], 9%; in [11], 40%; in assay [12], 0%. The “%Inh” value is listed as 0% in [13]; 0% in [14]; 1% in assay [15]; 0% in [16]; 0% in [17]; 0% in [18]. The “%Inh” value is listed as 17% in assay [19] and 0% in assay [20].

As for `Cc1cccc(-c2nc(Nc3ccncc3)c3sccc3n2)n1` [GW869641], the “%Inh” value was 11% in [1]; 36% in assay [2]; 6% in [3]; 0% in [4]; 7% in assay [5]; 58% in [6]. Also, the “%Inh” value in [7] turned out to be 54%; in [8] it was 16%; in assay [9] it was 24%; in assay [10], 7%; in [11], 24%; in assay [12] it was 3%. Moreover, the “%Inh” value in assay [13] came to 9%; in assay [14] it was 14%; in [15] it was 18%; in [16] it was 0%; in [17], 11%; in [18] it was 23%. Further, the “%Inh” value in assay [19] is 21%; in assay [20] it was 6%.

For the compound `C[C@@H](Oc1cc(-n2cnc3ccc(-c4ccncc4)cc32)sc1C(N)=O)c1ccccc1Cl` [GSK483724], the “%Inh” value in assay [1] was determined as 27%; in [2], 8%; in assay [3] it was 25%; in assay [4], 24%; in assay [5], 20%; in assay [6] it was 0%. Besides, the “%Inh” value turned out to be 41% in [7]; 8% in assay [8]; 21% in assay [9]; 21% in assay [10]; 40% in assay [11]; 15% in assay [12]. Besides, the “%Inh” value in assay [13] was determined as 0%; in assay [14] it was 31%; in [15], 37%; in assay [16], 0%; in [17], 34%; in assay [18], 59%. In addition, the “%Inh” value in assay [19] turned out to be 14%; in assay [20] it was 0%.

The record behind these values is paper PMC5540273 (PLoS ONE, 2017).
